Cruzain inh Det: blocks cruzain activity in presence of Triton detergent; P25779; purified cruzain, Z-FR-AMC fluorescence, 0.01% Triton; Potency, µM, inactives show max response, negative = inhibition, hits mostly inhibitors; 200,000 compounds, 0.43% hits; AID 1478;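 further: plate controls were neutral wells for no effect and buffer without enzyme for full effect; nearly all actives have a fitted effect of over 40% in size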
Target sequence (P25779 123-467 limits assumed): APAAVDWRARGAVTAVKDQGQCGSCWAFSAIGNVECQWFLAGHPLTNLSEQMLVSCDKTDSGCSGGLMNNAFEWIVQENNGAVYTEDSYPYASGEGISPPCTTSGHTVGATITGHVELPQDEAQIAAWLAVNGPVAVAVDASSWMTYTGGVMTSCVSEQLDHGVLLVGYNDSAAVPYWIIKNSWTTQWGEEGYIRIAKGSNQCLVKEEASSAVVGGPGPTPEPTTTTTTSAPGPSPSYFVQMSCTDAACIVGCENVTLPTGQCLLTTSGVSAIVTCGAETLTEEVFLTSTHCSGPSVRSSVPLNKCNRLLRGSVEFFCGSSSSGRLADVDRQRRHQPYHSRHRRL
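In this qHTS format, compounds are incubated with 1.5 nM cruzain for 15 min at room temperature before 2 uM Z-FR-AMC is added. Release of AMC is followed at 360/450 nm, and progress is taken as the 60 s fluorescence difference.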
Cruzain noTriton: inhibitors of Trypanosoma cruzi cruzain without detergent | P25779 | purified cruzain, Z-FR-AMC fluorescence, no detergent | Potency, µM, without a hit: max response, negative = inhibition, usual class: inhibitors | 200,000 compounds, 2.3% hits;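 further: plate controls were enzyme without inhibitor for no effect and buffer without enzyme for full effect; nearly all actives have a fitted effect of over 40% in size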
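Detergent-free condition (0.00005% Triton X-100) in acetate buffer pH 5.5 with DTT. 1.5 nM enzyme and compound were pre-mixed 15 min, then 2 uM Z-FR-AMC substrate added; reaction progress from fluorescence change between first and third reads (60 s).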
Numbers without * were called inactive. Rows were chosen to be rich in hits. Some 2.4% of all compounds tested hit in one or more screens of this group. The call rests on the fitted dose curve; in most records, active means well fitted curve in the direction sought with a large enough effect; inconclusive means small, poorly fitted or top-dose-only effect, or another doubt; inactive means no such curve, though single readings can be large; an effect the other way counts as inactive or inconclusive. Potency means the concentration at half of the fitted maximal effect.

Cc1cc(=O)oc2cc(OC(C)C(=O)N3CCOCC3)ccc12 (stereo not given) was read as Cruzain inh Det -23% and Cruzain noTriton -13%.
COc1ccc(-n2nc3c(N4CCCC(C(=O)NCCc5ccc(C)cc5)C4)nnc(C)c3c2C)cc1 (stereo not given) was read as Cruzain inh Det -3% and Cruzain noTriton 1%.
Screening O=[N+]([O-])c1cccc(-c2nnc(-c3ccc4c(c3)OCO4)o2)c1 returned Cruzain inh Det -4% and Cruzain noTriton -6%.
For COc1ccc(OC)c(NC(=O)C(=O)/C=C(\O)c2cc(OC)ccc2OC)c1 the results were Cruzain inh Det -7% and Cruzain noTriton inconclusive.
COc1ccccc1CN(Cc1cc2cc(C)ccc2[nH]c1=O)Cc1nnnn1Cc1ccco1 was read as Cruzain inh Det -20% and Cruzain noTriton -8%.
For Cc1cc(C)c(S(=O)(=O)NCCC2CCCN2C)c(C)c1 (stereo not given) the results were Cruzain inh Det 7% and Cruzain noTriton -5%.
Screening CCc1ccccc1NC(=O)Cn1nc(C(F)(F)F)c2c1CCCC2 returned Cruzain inh Det -3% and Cruzain noTriton -3%.
Screening COc1ccc(CNC(=O)c2cc(Nc3ccccc3C)nc3ccccc23)cc1 returned Cruzain inh Det -12% and Cruzain noTriton 25µM*.
For COc1cccc(C2C3=C(N=c4s/c(=C\c5cccc(O)c5)c(=O)n42)c2ccccc2CC3)c1OC (stereo not given) the results were Cruzain inh Det 0% and Cruzain noTriton 10µM*.
Screening C/C(Cl)=C\Cn1c(=O)c2c(nc3n2CCS3)n(C)c1=O returned Cruzain inh Det -2% and Cruzain noTriton -8%.
For Cc1ccc2[nH]c(-c3ccccc3)cc(=O)c2c1 the results were Cruzain inh Det 1% and Cruzain noTriton -11%.
For C=CCc1cc(C)ccc1OCCOCCC(C(=O)OCC)C(=O)OCC the results were Cruzain inh Det -7% and Cruzain noTriton 19%.
`COc1ccc(-n2c(=S)[nH]c3cc(C(=O)Nc4cccc(C)c4)ccc3c2=O)cc1` gave Cruzain inh Det 1% and Cruzain noTriton 13µM*.
`C=CCn1c(COc2ccccc2)nnc1SCC(=O)Nc1ccc(S(N)(=O)=O)cc1` gave Cruzain inh Det -3% and Cruzain noTriton 3%.
`Cc1ccc(S(=O)(=O)n2nc(-c3ccccc3)nc2NCc2ccccc2Cl)cc1` gave Cruzain inh Det -2% and Cruzain noTriton -24%.
`CN(C)S(=O)(=O)c1cccc(NC(=S)N/N=C/C(c2ccccc2)c2ccccc2)c1` gave Cruzain inh Det -5% and Cruzain noTriton 32µM*.
For CCOC(=O)/C=c1\s/c(=C\c2ccc(-c3ccccc3)cc2)c(=O)n1CC(=O)NCc1ccc2c(c1)OCO2 the results were Cruzain inh Det -3% and Cruzain noTriton 2.5µM*.
`COc1ccc(-c2noc(-c3cccnc3N3CCN(c4ccc(OC)cc4)CC3)n2)cc1` gave Cruzain inh Det -4% and Cruzain noTriton -1%.
For Cc1ccc(C(=O)Nc2nc3ccccc3s2)s1 the results were Cruzain inh Det -5% and Cruzain noTriton inconclusive.
O=c1[nH]c2ccccc2nc1NCCN1CCOCC1 was read as Cruzain inh Det -8% and Cruzain noTriton -1%.
For CCCCOc1ccc(-c2nc(/C=N/c3nccs3)c(O)o2)cc1 the results were Cruzain inh Det 1% and Cruzain noTriton inconclusive.
`COc1cccc(/C=C/c2nc(C#N)c(NC3CCCCC3)o2)c1` gave Cruzain inh Det -5% and Cruzain noTriton 4%.
O=C(Nc1ccccc1N1CCN(C(=O)c2ccc(Cl)cc2)CC1)c1cc(Br)ccc1Cl was read as Cruzain inh Det 4% and Cruzain noTriton 7.9µM*.
Screening Cc1cc(NC(=O)CS(=O)(=O)c2cn(Cc3ccccc3Cl)c3ccccc23)no1 returned Cruzain inh Det -4% and Cruzain noTriton 25µM*.
CCc1ccc(Oc2coc3cc(OCC(=O)Nc4cc(C)ccc4C)ccc3c2=O)cc1 was read as Cruzain inh Det 2% and Cruzain noTriton 25µM*.
For N=C1C(c2nc(-c3ccc(F)cc3)cs2)=C(O)CN1CCCN1CCOCC1 the results were Cruzain inh Det -6% and Cruzain noTriton 0%.
`Cc1ccc2cccc(S(=O)(=O)N3CCN(c4cccc(Cl)c4)CC3)c2n1` gave Cruzain inh Det -1% and Cruzain noTriton -2%.
`CCCCCCCC1Cc2ccccc2C(C(C(=O)OC)C(=O)OC)N1C(=O)OC` (stereo not given) gave Cruzain inh Det -1% and Cruzain noTriton inconclusive.
CC(=O)c1ccc(NC(=O)C(=O)c2cn(CC(=O)N3CCCCC3)c3ccccc23)cc1 was read as Cruzain inh Det 3% and Cruzain noTriton 10µM*.
Screening O=C1OCCN1C(=O)[C@H]1[C@H](c2ccc([N+](=O)[O-])cc2)C(c2ccc(F)cc2)=NN1c1ccccc1 returned Cruzain inh Det 4% and Cruzain noTriton inconclusive.
Screening Cc1cc(C(=O)COc2ccc3ccc(=O)oc3c2)c(C)n1Cc1cccs1 returned Cruzain inh Det -6% and Cruzain noTriton inconclusive.
For CC(=O)c1ccc(NC(=O)CN2C(=O)/C(=C/C(C)=C/c3ccccc3)SC2=S)cc1 the results were Cruzain inh Det -5% and Cruzain noTriton 10µM*.
Screening Cc1cccc(-n2c(C)cc(/C=C3\C(=N)N4N=C(CC(C)C)SC4=NC3=O)c2C)c1 returned Cruzain inh Det -3% and Cruzain noTriton inconclusive.
Screening O=C1C2C(c3ccccc3)(C(=O)N1c1ccc(Cl)cc1)C2(c1ccccc1)c1ccccc1 (stereo not given) returned Cruzain inh Det -2% and Cruzain noTriton 25µM*.
For O=c1[nH]c2ccccc2nc1C(Cl)c1ccccc1 (stereo not given) the results were Cruzain inh Det -2% and Cruzain noTriton -15%.
COc1ccccc1CN1CCC2(CC1)CCN(C(=O)c1csnn1)CC2 was read as Cruzain inh Det -10% and Cruzain noTriton -9%.
For Cc1ccc(-n2ncc3c(=O)n(CC(=O)Nc4cccc(Cl)c4)cnc32)cc1C the results were Cruzain inh Det -7% and Cruzain noTriton 16µM*.
For O=C(CC1(O)C(=O)N(Cc2ccccc2)c2ccc(Br)cc21)c1ccccc1 (stereo not given) the results were Cruzain inh Det -7% and Cruzain noTriton 7%.
O=C(Cn1cnc2c(nnn2Cc2ccc(F)cc2)c1=O)OCc1ccccc1 was read as Cruzain inh Det -3% and Cruzain noTriton 14%.
Screening CNC(=S)N/N=C/c1cn(CCOc2ccccc2OC)c2ccccc12 returned Cruzain inh Det -23% and Cruzain noTriton 32µM*.
Screening COc1cc(Cl)c(C)cc1NC(=O)CCc1c(C)nc2c3cccnc3nn2c1C returned Cruzain inh Det 0% and Cruzain noTriton -1%.
Cc1onc(-c2c(F)cccc2Cl)c1C(=O)Nc1sc2c(c1C#N)CCC(C(C)(C)C)C2 (stereo not given) was read as Cruzain inh Det -4% and Cruzain noTriton 10µM*.
Screening O=C(N/N=C/c1cc(Br)ccc1O)c1ccccc1Cl returned Cruzain inh Det -9% and Cruzain noTriton -1%.
Screening CC1CCN(c2ccccc2NC(=S)NC(=O)c2ccc(-c3cccc([N+](=O)[O-])c3)o2)CC1 returned Cruzain inh Det 2% and Cruzain noTriton 7.9µM*.
CCn1c(COc2ccc3c(c2)OCO3)nnc1SCC(=O)O was read as Cruzain inh Det 3% and Cruzain noTriton 10%.
N#Cc1c(Oc2ccc3ccccc3c2)sc(C(=O)c2ccccc2)c1N was read as Cruzain inh Det 4% and Cruzain noTriton 25µM*.
Screening N#Cc1nc(Cc2cccc3ccccc23)oc1N1CCN(c2ccccc2)CC1 returned Cruzain inh Det 1% and Cruzain noTriton 7.9µM*.
For Cc1ccccc1-c1cc(-c2ccccc2O)n[nH]1 the results were Cruzain inh Det -10% and Cruzain noTriton -14%.
COC(=O)C1C(=O)C(C(=O)/C=C/c2ccco2)C(=O)CC1(C)C (stereo not given) was read as Cruzain inh Det -4% and Cruzain noTriton -18%.

Screening data from PubChem BioAssay.
